Compound activity from PubChem BioAssay.
A selection: hits, their analogues and other compounds. The true share with any hit is near 3.5%.
TEAD-YAP inh = TEAD-YAP interaction inhibition; hit rate 1.4% among 640,000; HEK-TIYL cells, TEAD-Gal4/YAP UAS-luciferase luminescence; inhibition, % at 9.12 µM; AID 1259422; in the data active means inhibition above about 32%;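 further: 0% = median of test compound wells and 100% = reference inhibitor wells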
GPR151 activ = activates the human receptor GPR151 | Q8TDV0 | PathHunter beta-arrestin GPR151 cells, luminescence | AID 1508602 | hit rate 1% among 650,000 | activation, % at 11.2 µM; in the data active means activation above about 4.9%;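 further: 0% = median of compound wells and 100% = cells with positive control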
MITF primary = blocks human microphthalmia-associated transcription factor; O75030; AlphaScreen MITF homodimerization, bead proximity signal; inhibition, % at 2.6 µM; hit rate 0.91% among 650,000; AID 1259374; in the data active means inhibition above about 50%;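 further: 0% = vehicle wells with protein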
FBW7 act = activators of human E3 ligase FBW7. hit rate 0.13% among 650,000. normalized activity (activation), % at 26.1 µM. AlphaScreen FBW7–phospho-cyclin E peptide binding, activator screen. Q969H0; in the data active means normalized activity above about 1.9%;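 further: purified mutant Fbw7 with reduced substrate affinity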
MITF inh conf = human MITF inhibition, confirmation; AlphaScreen MITF homodimerization, biotin/His-MITF beads; inhibition, % at 2.6 µM; shares compounds with MITF primary; hit rate 16% among 4,700;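 active means inhibition above a cutoff derived from the DMSO control wells, cut at about 28% in these data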;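 further: 0% = MITF dimer wells with DMSO only; inhibitors lower the bead chemiluminescence by keeping MITF from dimerizing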
AlphaScreen intf2 = optically interferes with AlphaScreen signal | shares compounds with MITF primary | LysRS AlphaScreen counterscreen, signal interference, triplicate | inhibition, % at 2.6 µM | hit rate 7.6% among 4,700 | AID 1259376;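 active means inhibition above a cutoff derived from the DMSO control wells, cut at about 30% in these data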
An asterisk follows results filed as active; · = not tested or not shown.

SMILES | TEAD-YAP inh | GPR151 activ | MITF primary | FBW7 act | MITF inh conf | AlphaScreen intf2
CN(CCc1ccccn1)Cc1ccccc1[N+](=O)[O-] | 1 | 0 | 57* | 0 | 11 | 1
Cc1ccc(N2C(=O)/C(=C\c3cccc([N+](=O)[O-])c3)C3=C2C(=O)N(c2ccc(C)cc2)C3c2ccccc2)cc1 (stereo unspecified) | 1 | 0 | 9 | 0 | · | ·
COc1cc(CN2CCN(S(C)(=O)=O)CC2)ccc1OCc1ccccc1 | 6 | 2 | 54* | 0 | 1 | 11
CC(=O)CCc1ccc(OCC(O)CNC2CCCc3ccccc32)cc1 (stereo unspecified) | 1 | 1 | 70* | 0 | -2 | 10
O=C(Nc1nn[nH]n1)C12CC3CC(C1)CC(c1ccccc1)(C3)C2 | 8 | -2 | 53* | 1 | 10 | 18
COc1ccc(CN2CCN(Cc3ccco3)CC2)c(OC)c1 | 4 | 2 | 73* | 0 | 14 | 15
O=C(O)/C=C/c1cccc(-c2cnc3ccc(NCc4ccco4)nn23)c1 | 1 | 1 | 4 | 2 | · | ·
Cn1cc(CNC2CCN(c3ccc(NS(=O)(=O)c4ccccc4)cc3)CC2)cn1 | 6 | 0 | -4 | 0 | · | ·
NNC(=O)c1cc(-c2ccccc2)n(-c2ccccc2)n1 | -1 | -1 | -17 | 0 | · | ·
COc1cc(OC)c(NC(=O)NCCNc2nc(C)cc(N3CCCCC3)n2)cc1Cl | 10 | -1 | 2 | 0 | · | ·
COc1ccc(OC)c(NC(=O)CSc2nnc(-c3ccccc3)n2-n2cccc2)c1 | 6 | -1 | 14 | 0 | · | ·
O=C1CCCN1CCn1cnc2c(NCc3ccccc3)nc(NCc3cccnc3)nc21 | 0 | -2 | 4 | 1 | · | ·
Nc1cc2c3c(cc(N)cc3c1)C(=O)N(O)C2=O | -8 | 0 | 106* | -2 | 111* | 94*
CC(/C=C/c1ccc(N(C)C)cc1)=C\C(=O)O | 24 | 0 | 9 | 0 | · | ·
CCOC(=O)C1CCCN(Cc2cccc(C(F)(F)F)c2)C1 (stereo unspecified) | -3 | 1 | 52* | 0 | 9 | 11
CN1CCN(c2nc3c(c(=O)[nH]c(=O)n3C)n2CCO)CC1 | 5 | 1 | 0 | 0 | · | ·
O=S(=O)(Nc1cccc2cn[nH]c12)c1ccc(F)cc1 | 4 | -1 | -21 | 0 | · | ·
COc1ccc(CCNC(C)CC(=O)Nc2ccccc2)cc1 (stereo unspecified) | 2 | 0 | 56* | 0 | 12 | 11
CNc1nc(-c2ccc3c(c2)CCN3C(=O)C2CC2)c(C)s1 | 5 | 1 | -3 | 0 | · | ·
Cc1ccc(-c2csc(NC(=O)COc3ccccc3C(C)(C)C)n2)cc1 | -3 | -1 | 56* | 1 | -5 | -4
Clc1ccc(-c2[nH]c(-c3ccc(Br)cc3)nc2-c2ccccc2)cc1 | 0 | -2 | 7 | 0 | · | ·
COc1ccc(CN2CCN(Cc3cccnc3)CC2)c(OC)c1OC | 4 | 1 | 81* | 0 | 12 | 14
COc1ccccc1C(=O)N1CCN(Cc2ccc(Cl)cc2)CC1 | 11 | 0 | 55* | 0 | 1 | 1
O=C(Nc1ccc(Nc2ccc(-n3cccn3)nn2)cc1)c1ccccc1Cl | -1 | 1 | 58* | 0 | 4 | 8
COC(=O)C1=C(C(C)=O)C(c2ccccc2Cl)n2nnnc2N1 (stereo unspecified) | 8 | 1 | 14 | 1 | · | ·
SMILES | TEAD-YAP inh | GPR151 activ | MITF primary | FBW7 act | MITF inh conf | AlphaScreen intf2
CCCNC(=O)Nc1ccc(Cl)c(C(=O)O)c1 | 2 | 0 | 64* | 0 | -16 | -8
O=[N+]([O-])c1ccccc1S(=O)(=O)N1CCN(Cc2ccccc2Br)CC1 | 6 | 0 | 65* | 0 | 0 | 17
COc1cc(OC)c(OC)cc1CNc1cccc(C)c1 | 1 | -1 | 52* | 0 | -6 | 0
Cc1ccc(NC(=O)NC(=O)c2cccc(Cn3cc(C(F)(F)F)ccc3=O)c2)nc1 | -13 | 4 | 6 | 0 | · | ·
CCCCOC(=O)c1ccc(NC(=O)c2cc(-c3ccc(Br)cc3)nc3ccccc23)cc1 | -1 | 0 | 57* | 0 | 10 | 9
CCOC(=O)c1[nH]c2ccccc2c1NC(=O)OC | -10 | -1 | -4 | 0 | · | ·
Cc1ccc(CN2CCC(C(=O)N3CCc4ccccc4C3)CC2)o1 | -7 | 2 | 54* | 0 | 11 | 17
